Most compounds without a hit are left out; they make up all but 3.5% or so of the library.
mHTT-CaM PPI inh – inhibitors of human mutant huntingtin-calmodulin interaction | AlphaScreen His-mHTT/GST-CaM binding, luminescence | inhibition, % at 15 µM | 190,000 tested, 3.6% active | AID 1671202;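 also: 0% = both proteins with DMSO and 100% = one protein alone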
Pf apPOL inh – Pf-apPOL DNA polymerase inhibition | Recombinant Pf-apPOL, molecular beacon fluorescence, 1.5 h | inhibition, % at 10 µM | 210,000 tested, 0.25% active | AID 1794808
Starred values were filed as active, the others as inactive; ! = repeats disagree. Rule as the data show it: active = inhibition above about 50%; inactive = the rest.

Screening COc1ccc([C@@H]2C[C@H](c3ccccc3)Oc3cc(OC)c(OC)c(OC)c32)cc1 returned mHTT-CaM PPI inh 18.3 and Pf apPOL inh -3.8.
Screening COc1ccc(C2=NN(C(=O)CN(C)C(C)=O)C(c3ccc(C)cc3)C2)cc1 (stereo unspecified) returned mHTT-CaM PPI inh 23.0 and Pf apPOL inh -8.2.
Screening O=C(CSC1CCCC1)N1CCC(c2nnc(-c3ccco3)o2)CC1 returned mHTT-CaM PPI inh 100.0* and Pf apPOL inh -0.2.
For O=C1OCCN1C(=O)[C@H]1[C@H](c2ccc([N+](=O)[O-])cc2)C(c2ccccc2)=NN1c1ccc(Br)cc1 the results were mHTT-CaM PPI inh 49.7 and Pf apPOL inh -6.0.
`COc1ccc(CCNC(=O)CC2CCN(C(=O)C3CCCCC3)CC2)c(OC)c1` gave mHTT-CaM PPI inh 30.1 and Pf apPOL inh -9.2.
`Cc1ccc(Cn2c(SCC(N)=O)nc3c(c2=O)C2(CCCCC2)Cc2ccccc2-3)cc1` gave mHTT-CaM PPI inh 1.5 and Pf apPOL inh 1.0.
For CCOC(=O)c1ccc(Oc2coc3c(CN4CCCCC4)c(O)ccc3c2=O)cc1 the results were mHTT-CaM PPI inh -0.6 and Pf apPOL inh -4.5.
`Cc1cc(Cl)cc(Cl)c1OCC(=O)Nc1ccccc1F` gave mHTT-CaM PPI inh -9.6 and Pf apPOL inh -2.5.
`CCC(=O)N1CCN(c2nc3c(s2)CC(C(=O)NCc2ccc(C)cc2)CC3)CC1` (stereo unspecified) gave mHTT-CaM PPI inh 14.1 and Pf apPOL inh -2.6.
For O=C(c1nn2c(C(F)(F)F)cc(-c3cccs3)nc2c1Cl)N1CCCCC1 the results were mHTT-CaM PPI inh 0.0 and Pf apPOL inh -1.7.
`COc1ccc(NS(=O)(=O)c2cccc(C(=O)Nc3cccc(C(=O)O)c3)c2)cc1` gave mHTT-CaM PPI inh 4.2 and Pf apPOL inh 3.7.
CC(O)CNC(=O)C(=O)NC1CCCC1 (stereo unspecified) was read as mHTT-CaM PPI inh -0.9 and Pf apPOL inh -2.5.
Screening O=C1/C(=C\c2ccc(O)cc2)C(N2CCOCC2)=NN1c1ccc([N+](=O)[O-])cc1 returned mHTT-CaM PPI inh 84.0* and Pf apPOL inh 4.2.
`O=C(Nc1cc(Cl)cc(Cl)c1)c1cc(S(=O)(=O)NCc2ccco2)ccc1F` gave mHTT-CaM PPI inh 11.0 and Pf apPOL inh -6.1.
Cc1cccn2c(=O)c3cc(C(=O)NC(C)c4ccccc4)c(=N)n(C4CCCCC4)c3nc12 (stereo unspecified) was read as mHTT-CaM PPI inh 54.0* and Pf apPOL inh -0.1.
Screening Cc1cccc(-c2cc(O)cc3sc(=O)oc23)c1 returned mHTT-CaM PPI inh 91.0* and Pf apPOL inh 5.1.
`CCN1c2cc(C)ccc2-n2cccc2C12CCN(C(=O)Nc1cccc(F)c1)CC2` gave mHTT-CaM PPI inh 71.9* and Pf apPOL inh 5.4.
`CCN(CC)CCCNC(=O)Cc1cn(C)c2ccccc12` gave mHTT-CaM PPI inh 5.0 and Pf apPOL inh -4.3.
For Fc1ccccc1Nc1ncc2c(n1)CCN(Cc1ccc3c(c1)OCCO3)C2 the results were mHTT-CaM PPI inh 18.7 and Pf apPOL inh -3.6.
COc1ccc(/C=C2\CC/C(=C\c3ccc(OC)c(OC)c3)C2=O)cc1OC was read as mHTT-CaM PPI inh 10.0 and Pf apPOL inh 0.0.
Screening Cc1cccc(N2CCN(C(=O)c3cccnc3N3CCNC(c4ccccc4)C3)CC2)c1 (stereo unspecified) returned mHTT-CaM PPI inh 26.6 and Pf apPOL inh 2.3.
CC(C)N1C(=O)/C(=C\c2nc3ccccc3c(=O)n2-c2ccc([N+](=O)[O-])cc2)c2ccccc21 was read as mHTT-CaM PPI inh 61.0* and Pf apPOL inh -6.2.
For O=C(Nc1nnc(-c2ccco2)o1)C1c2ccccc2Oc2ccccc21 the results were mHTT-CaM PPI inh -0.7 and Pf apPOL inh 7.5.
For COCOCCn1cc(CN2CCS(=O)(=O)N(Cc3ccc(-c4ccc(Cl)c(Cl)c4)cc3)C(C(C)C)C2=O)nn1 (stereo unspecified) the results were mHTT-CaM PPI inh 99.9* and Pf apPOL inh -10.8.
`c1ccc(Nc2nc(-c3ccccn3)cs2)nc1` gave mHTT-CaM PPI inh 100.2* and Pf apPOL inh -0.5.
For CCNC(=O)C1Cc2ccccc2N2CCN(c3cc(Cl)ccc3OC)CC12 (stereo unspecified) the results were mHTT-CaM PPI inh 22.2 and Pf apPOL inh -0.6.
Screening COCC(=O)N1CCc2c(c(-c3nc(-c4cccc(F)c4)no3)nn2C)C1 returned mHTT-CaM PPI inh 7.7 and Pf apPOL inh -4.3.
`CSC1=N/C(=C\c2ccc(N(C)C)cc2)C(=O)S1` gave mHTT-CaM PPI inh 23.0 and Pf apPOL inh -6.8.
`O=C(O)CCNc1ncnc2ccc(Br)cc12` gave mHTT-CaM PPI inh -5.0 and Pf apPOL inh -1.8.
COc1ccc(NC(=O)N2CCC3(CC2)Nc2cc(F)ccc2-n2cccc23)cc1OC was read as mHTT-CaM PPI inh 61.1* and Pf apPOL inh -2.5.
`NC(=O)N1c2ccccc2C=Cc2ccccc21` gave Pf apPOL inh 2.0.
For O=C(C1CC1)N1CCCC1c1nc2cc(-c3ccc(F)cc3F)ccc2o1 (stereo unspecified) the results were mHTT-CaM PPI inh 47.8 and Pf apPOL inh -4.8.
`O=C1OCCN1C(=O)[C@H]1[C@H](c2ccc([N+](=O)[O-])cc2)C(c2cccc(Cl)c2)=NN1c1ccc(Br)cc1` gave mHTT-CaM PPI inh 43.5 and Pf apPOL inh 1.2.
Cc1cccc(-n2cnc3cc(C(=O)NC4CCCC4)ccc32)c1 was read as mHTT-CaM PPI inh 10.0 and Pf apPOL inh 3.6.
Screening COc1ccc(N=Nc2cc(C)c3cc(C(C)C)ccc(C)c2-3)cc1 returned Pf apPOL inh 1.1.
O=C(CSc1cn(Cc2ccc(F)cc2)c2ccccc12)N1CCCC1 was read as mHTT-CaM PPI inh 21.0 and Pf apPOL inh -1.8.
CCCNc1cc(N2CCC(CCC(=O)Nc3cc(C)ccc3OC)CC2)ncn1 was read as mHTT-CaM PPI inh 58.8* and Pf apPOL inh -6.1.
O=[N+]([O-])c1ccc(S(=O)(=O)Nc2ccc(F)cc2)cc1 was read as mHTT-CaM PPI inh 5.1 and Pf apPOL inh -2.6.
O=C1C(N2CCCC2)=C(N2CCN(S(=O)(=O)c3ccccc3)CC2)C(=O)c2ccccc21 was read as mHTT-CaM PPI inh 80.0* and Pf apPOL inh -4.3.
`COc1cc(/C=C(\C#N)c2nc3ccc(C)cc3[nH]2)cc(OC)c1O` gave mHTT-CaM PPI inh 58.0* and Pf apPOL inh -3.8.
Screening COc1ccc(Cl)cc1NC(=O)CSc1nnc(-c2c[nH]c3ccccc23)n1C returned mHTT-CaM PPI inh 54.7* and Pf apPOL inh -11.5.
`COc1ccc(NC(=O)c2c(Cl)nc(C)c(Cl)c2C)cc1` gave mHTT-CaM PPI inh -5.0 and Pf apPOL inh -12.5.
For CCOC(=O)C1C(=O)C=C(c2ccco2)CC1c1cccc([N+](=O)[O-])c1 (stereo unspecified) the results were mHTT-CaM PPI inh 21.2 and Pf apPOL inh 1.1.
COc1ccc(OC)c(C=C2Oc3c(ccc4c3CN(CCN3CCOCC3)CO4)C2=O)c1 was read as mHTT-CaM PPI inh 53.5* and Pf apPOL inh -5.2.
For Cc1ccccc1C1CCCN1C(=O)Nc1ccccc1Br (stereo unspecified) the results were mHTT-CaM PPI inh -8.7 and Pf apPOL inh -3.0.
For CCC(C)NC(=O)c1cncc(-c2cc(F)ccc2F)c1 (stereo unspecified) the results were mHTT-CaM PPI inh -1.3 and Pf apPOL inh -1.8.
For COc1ccc(C2C(C#N)=C(N)Oc3cccc(O)c32)cc1 (stereo unspecified) the results were mHTT-CaM PPI inh 7.6 and Pf apPOL inh -5.1.
For Cc1ccc(C(=O)N2CCC(CCNS(=O)(=O)c3cc(C)c(C)cc3C)CC2)cc1 the results were mHTT-CaM PPI inh 44.6 and Pf apPOL inh 2.0.

From PubChem BioAssay
